Data published in PubChem BioAssay (NCI).
Compounds without any hit were thinned out: in the full panel of roughly 83,000, 20% have a hit.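 Percent growth is the endpoint: 0 to 100 indicates growth inhibition (40 means 60% inhibition), 0 means no net growth, and negative values indicate cell death.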 Active and inactive are the calls of the source. The calls were made as follows: active = growth percent below 10; inactive = the rest.

Tests used:
Assay in all cases: NCI-60 one-dose screen, 48 h (100 = growth as untreated, 0 = no growth, -100 = all killed)
[1] = system: SR leukemia; conditions: 10 µM unless noted
[2] = system: RPMI-8226 leukemia; conditions: 10 µM unless noted
[3] = system: OVCAR-8 ovarian; conditions: 10 µM unless noted
[4] = system: OVCAR-5 ovarian; conditions: 10 µM unless noted
[5] = system: OVCAR-4 ovarian; conditions: 10 µM
[6] = system: SK-OV-3 ovarian; conditions: 10 µM unless noted
[7] = system: IGROV1 ovarian; conditions: 10 µM unless noted
[8] = system: HS 578T breast; conditions: 10 µM unless noted
[9] = system: NCI/ADR-RES ovarian; conditions: 10 µM unless noted
[10] = system: OVCAR-3 ovarian; conditions: 10 µM unless noted

Measured: growth

C=CCCCCOc1ccccc1-c1cnc(OCCCCC=C)n1C
inactive: [1] 30.7% | [2] 80.8% | [3] 83.9% | [4] 95.2% | [5] 97.9% | [6] 75% | [7] 62.9% | [8] 66.4% | [9] 30.4%

CC(C)OC(=O)Nc1cc(F)c(F)cc1F
inactive: [1] 102% | [2] 101% | [3] 100% | [4] 93.5% | [5] 103% | [6] 100% | [7] 95.5% | [8] 101% | [9] 102%

CCN(CC)CCCC(C)Nc1c2ccc(C)cc2nc2ccc(OC)cc12 (configuration not stated)
active: [1] 4.33% | [2] 1.21% | [5] -6.2% | [8] 0.397%
inactive: [3] 34.3% | [4] 76.2% | [6] 55.7% | [10] 28.9% | [9] 64%

COCc1nc2ccccc2[nH]1
inactive: [1] 101% | [2] 108% | [3] 102% | [4] 99.8% | [5] 106% | [6] 101% | [7] 101% | [8] 101% | [9] 98.9%

C/C=C/C1OC23CCCCC2C(C#N)(C(=N)O3)C1(C#N)C#N (configuration not stated)
inactive: [1] 49.1% | [2] 98.8% | [3] 93.9% | [4] 103% | [5] 95% | [6] 103% | [7] 96.2% | [10] 90.2% | [9] 104%

O=C(O)c1cc([N+](=O)[O-])ccc1Br
inactive: [1] 112% | [2] 99% | [3] 101% | [4] 90.8% | [5] 99.2% | [6] 113% | [7] 103% | [8] 106% | [9] 98.1%

COc1ccc2nc3c(cc2c1)C(=O)CC(C(F)(F)F)C3 (configuration not stated)
inactive: [1] 16.4% | [2] 93.3% | [3] 40% | [4] 57.7% | [5] 95.7% | [6] 56.8% | [7] 36.6% | [9] 18.9%

CNc1cc(C(=O)O)nc(NC)n1
inactive: [1] 107% | [2] 103% | [3] 101% | [4] 92.1% | [5] 97.6% | [6] 109% | [7] 99.1% | [8] 94.7% | [9] 99.4%

Nc1cccc2c1C(=O)c1cccc(NC(=O)c3ccccc3)c1C2=O
active: [10] -41.1% | [9] -31.1%
inactive: [1] 15.1% | [2] 15.2% | [3] 34.4% | [4] 57.6% | [5] 53% | [6] 20.4%

CCN(CC)CCCNCc1cc(-c2ccccc2)nc2ccccc12
inactive: [2] 20% | [3] 35.1% | [4] 109% | [5] 56.3% | [6] 92.4% | [10] 35.7%
active: [1] 4.37% | [9] -32%

N#Cc1c(Cl)nc(SCC2CO2)nc1-c1ccccc1 (configuration not stated)
inactive: [1] 89.8% | [2] 103% | [3] 51.6% | [4] 101% | [5] 103% | [6] 70.2% | [10] 137% | [8] 121% | [9] 108%

COc1cc(NN=C(c2ccc(O)cc2)c2ccc(O)cc2)c([N+](=O)[O-])cc1[N+](=O)[O-]
active: [3] -31.7% | [6] 5.8% | [9] 8.39%
inactive: [1] 50.6% | [2] 81.5% | [4] 24.1% | [5] 88.9% | [10] 60.9% | [8] 93.8%

COC(=O)c1cc2c(=O)[nH]cc3c2c(n1)CCC3
inactive: [1] 113% | [2] 76.2% | [3] 105% | [4] 99.8% | [5] 103% | [6] 100% | [10] 99.1% | [8] 109% | [9] 108%

COc1ccc(C2CC(c3cc(OC)c(OC)c(OC)c3)=NN2C(C)=O)cc1OCC(=O)Nc1nc2ccc(C(F)(F)F)cc2s1 (configuration not stated)
inactive: [1] 63.4% | [2] 42% | [3] 62.3% | [4] 117% | [5] 69.5% | [6] 97% | [10] 67.1% | [8] 26.4% | [9] 63%

Nc1ccc(Cl)c([N+](=O)[O-])c1
inactive: [1] 90.1% | [2] 97.8% | [3] 101% | [4] 86% | [5] 97.4% | [6] 108% | [10] 114% | [8] 110% | [9] 105%
